# In PubChem BioAssay:
# “And” between values parts separate entries of the source, which are not always exact repeats. Equal values may be shown once. Inconclusive results are not listed. The source made the active and inactive calls. Unless noted, no stated cut-off is given here; in the data, active means inhibition above about 80%; inactive means the rest.
# Key:
# [1] = compounds altering circadian rhythm period length – cell-based, LOPAC library, luminescence reporter (AID 2774; call rule not given here;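 further: values are relative to mean of DMSO wells on each plate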); details: circadian reporter cells, at 7 µM, actives lie on both sides
# [2] = system: Neuropilin-2 / VEGF-C interaction (human); assay: small molecules blocking Neuropilin-2/VEGF-C interaction – biochemical, microplate binding format, z-score (AID 743281; call rule not given here); details: microplate NRP2/VEGF-C binding assay; stronger effect = lower value
# [3] = system: Aerobactin synthetase IucA (Klebsiella pneumoniae); assay: inhibition of K. pneumoniae IucA enzyme – biochemical, Tocris library, absorbance (AID 1345561; call rule not given here;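 further: 100% = enzyme without compound and 0% = no enzyme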); details: purified IucA enzyme assay, absorbance (OD) read-out; stronger effect = lower value;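 tested at 8 µM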
# [4] = viability loss in pontine glioma line – cell-based, SU-DIPG-XIII, MIPE5.0, CellTiter-Glo, qHTS, dose response (AID 1347064; cut-off not given, nearly all actives have AC50 up to about 23 µM); details: CellTiter-Glo ATP luminescence
# [5] = growth inhibition, single agents and combos, CRL2098, cell-based, BGB or cisplatin IC20 combos, synergistic combos for chromothripsis tumors (AID 1671454); details: CRL2098 osteosarcoma cells, drug combinations, stronger effect = higher value;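 further: cells exposed for 96 h before readout; 0% = vehicle DMSO and 100% = killing by high DMSO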
# [6] = growth inhibition, single agents and combos, HD-MB03, cell-based, BGB or cisplatin IC20 combos, synergistic combos for chromothripsis tumors (AID 1671455; in the data active means inhibition above about 83%;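 further: 0% = vehicle DMSO and 100% = high DMSO as cytotoxic control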); details: HD-MB03 medulloblastoma cells, stronger effect = higher value
# [7] = growth inhibition, single agents and combos, UWB1.289, cell-based, BGB or cisplatin combos, synergistic combos for chromothripsis tumors (AID 1671456); details: UWB1.289 ovarian carcinoma cells, stronger effect = higher value;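 further: cells exposed to compound for four days; 0% = vehicle DMSO and 100% = killing by high DMSO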
# [8] = growth inhibition, single agents and combos, LFS_MB_2R, cell-based, cisplatin combos, synergistic combos for chromothripsis tumors (AID 1671457); details: LFS_MB_2R medulloblastoma cells, stronger effect = higher value;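 further: cells exposed to compound for four days before readout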
# [9] = UWB1.289_BRCA1 ovarian cancer growth, cell-based, BGB or cisplatin combinations (AID 1671459); details: UWB1.289 BRCA1 ovarian carcinoma, drug combinations, stronger effect = higher value
# [10] = drug combination toxicity in non-malignant astrocytes – cell-based, BGB or cisplatin IC20 combos, cytotoxicity control for chromothriptic childhood tumor combination screen (AID 1671460); details: Human astrocytes, viability inhibition, drug combinations, at 0.5 µM, stronger effect = higher value;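 further: cells exposed to compounds for 96 hours before viability readout; 0% = vehicle and 100% = killing control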
# [11] = target: ATP-dependent translocase ABCB1 (Homo sapiens) (UniProt P08183); assay: P-glycoprotein substrate transport blockade – cell-based (AID 377; in the data active means fluorescence slope change above about 50%); details: MDR1-expressing cells, fluorescent substrate accumulation slope; stronger effect = higher value; concentration not given here
# [12] = chitosan synthesis blockers in C. neoformans – flow cytometry, Cibacron Brilliant Red staining (AID 1347148; call rule not given here;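 further: compound exposure lasted three days at 37 degrees C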); details: Cryptococcus neoformans chitosan, stronger effect = lower value; at 99.1 µM unless noted
# [13] = P. berghei load reduction in hepatocytes – cell-based, HepG2, luciferase luminescence, HepG2 viability, primary screen (AID 624349; in the data active means parasite load remaining mostly below about 12%, no sharp cut-off; inactive means mostly above about 10%;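 further: 100% = mean of DMSO negative control wells on the same plate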); details: P. berghei liver stage in HepG2, luciferase luminescence, concentration not given here; parasite load remaining: stronger effect = lower value; viability: measured here: HepG2 viability without parasites
# [14] = measured here: combination with BGB at IC20, at 0.5 µM
# [15] = measured here: combination with cisplatin at IC20, at 0.5 µM
# [16] = measured here: combo with BGB at IC20, at 0.5 µM
# [17] = measured here: combo with cisplatin at IC20, at 0.5 µM
# [18] = measured here: inhibition with BGB combination, at 0.05 µM
# [19] = measured here: inhibition with cisplatin combination, at 0.05 µM
# [20] = measured here: combination with cisplatin, at 0.5 µM
# [21] = measured here: combination with cisplatin, at 5 µM
# [22] = BGB combination, concentration series, at 5 µM
# [23] = cisplatin combination, concentration series, at 5 µM
# [24] = measured here: combo with BGB IC20
# [25] = measured here: combo with cisplatin IC20
# Chain of ATP-dependent translocase ABCB1 (Homo sapiens) (P08183 whole entry, looked up): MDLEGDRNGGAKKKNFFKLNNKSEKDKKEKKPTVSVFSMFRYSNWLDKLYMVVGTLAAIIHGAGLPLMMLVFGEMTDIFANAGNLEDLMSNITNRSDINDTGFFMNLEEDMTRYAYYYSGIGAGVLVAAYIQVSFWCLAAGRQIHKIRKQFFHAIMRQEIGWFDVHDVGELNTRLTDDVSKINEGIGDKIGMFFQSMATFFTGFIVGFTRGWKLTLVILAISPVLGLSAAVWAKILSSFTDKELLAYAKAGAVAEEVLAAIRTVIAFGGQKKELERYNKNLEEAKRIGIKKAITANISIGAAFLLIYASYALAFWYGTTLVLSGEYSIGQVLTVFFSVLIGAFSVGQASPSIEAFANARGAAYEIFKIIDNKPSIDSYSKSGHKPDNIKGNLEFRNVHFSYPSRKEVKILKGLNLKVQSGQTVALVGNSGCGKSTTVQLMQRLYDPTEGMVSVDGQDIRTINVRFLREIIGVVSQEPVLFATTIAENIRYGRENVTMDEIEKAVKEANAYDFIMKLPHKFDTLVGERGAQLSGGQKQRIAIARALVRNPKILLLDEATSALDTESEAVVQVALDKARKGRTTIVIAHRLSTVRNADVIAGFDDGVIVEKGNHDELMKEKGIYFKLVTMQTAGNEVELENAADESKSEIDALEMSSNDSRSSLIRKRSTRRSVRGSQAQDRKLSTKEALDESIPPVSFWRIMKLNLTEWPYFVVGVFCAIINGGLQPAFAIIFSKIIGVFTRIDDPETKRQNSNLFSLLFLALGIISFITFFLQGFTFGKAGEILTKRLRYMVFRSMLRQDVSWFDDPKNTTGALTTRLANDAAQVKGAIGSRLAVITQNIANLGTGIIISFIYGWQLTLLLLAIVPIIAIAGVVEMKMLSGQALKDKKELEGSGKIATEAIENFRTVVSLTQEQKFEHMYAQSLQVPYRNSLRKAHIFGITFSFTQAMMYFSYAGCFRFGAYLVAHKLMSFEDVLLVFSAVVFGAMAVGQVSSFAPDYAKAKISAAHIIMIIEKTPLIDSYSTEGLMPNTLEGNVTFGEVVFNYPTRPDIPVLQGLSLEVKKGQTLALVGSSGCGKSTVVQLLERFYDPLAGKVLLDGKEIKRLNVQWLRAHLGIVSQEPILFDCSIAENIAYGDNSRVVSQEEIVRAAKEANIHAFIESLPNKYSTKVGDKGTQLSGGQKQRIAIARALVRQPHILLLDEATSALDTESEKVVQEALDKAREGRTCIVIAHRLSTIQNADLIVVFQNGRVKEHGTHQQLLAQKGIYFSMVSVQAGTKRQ
compound,measurement,setting,value
CC12CC3CC(C)(C1)CC(N)(C3)C2,period change,[1],0.205 h (inactive)
same,outcome,[2],inactive
same,remaining activity,[3],87.5% (inactive)
CC1COc2c(N3CCN(C)CC3)c(F)cc3c(=O)c(C(=O)O)cn1c23 (centres undefined),period change,[1],0.06 h (inactive)
same,outcome,[4],inactive
same,inhibition,[5]; at 0.5 µM,-97.4% (inactive) and -9.66% (inactive) and -3.54% (inactive)
same,inhibition,[5]; [14],-84.4% and -20.4% and 15.5%
same,inhibition,[5]; [15],-95.4% and 17.6% and 11.9%
same,inhibition,[6]; at 0.5 µM,-17.7% (inactive) and 0.8% (inactive) and 1.26% (inactive)
same,inhibition,[6]; [16],-22% and -1.41% and -0.426%
same,inhibition,[6]; [17],-27.3% and 2.8% and -2.37%
same,inhibition,[7]; at 0.5 µM,-7.78% (inactive) and 3.9% (inactive) and 3.09% (inactive)
same,inhibition,[7]; [18],-28.7% and 4.48% and 2.71%
same,inhibition,[7]; [19],-3.9% and 3.6% and -0.825%
same,inhibition,[8]; at 0.5 µM,-19.3% (inactive) and 6.15% (inactive) and -0.77% (inactive)
same,inhibition,[8]; [20],-23.3% and -0.024% and 7.26%
same,inhibition,[8]; [21],-88.9% and 5.83% and 8.15%
same,inhibition,[9]; [22],-49.7% and -1.75% and -2.9%
same,inhibition,[9]; at 0.5 µM,-9.08% (inactive) and -0.86% (inactive) and 1.25% (inactive)
same,inhibition,[9]; [23],-6.84% and 7.33% and -3.71%
same,inhibition,[10],-0.29% (inactive) and 4.48% (inactive) and 7.23% (inactive)
same,inhibition,[10]; [24],12.7% and 6.41% and 15%
same,inhibition,[10]; [25],-18.7% and -2.95% and 15.1%
CCCc1cc(=O)[nH]c(=S)[nH]1,fluorescence slope change,[11],-6.8% (inactive)
same,outcome,[4],inactive
COCCOC(=O)C1=C(C)NC(C)=C(C(=O)OC(C)C)C1c1cccc([N+](=O)[O-])c1 (centres undefined),period change,[1],0.19 h (inactive)
same,z-score,[2],-0.18 (inactive)
same,remaining activity,[3],102% (inactive)
same,fold fluorescence,[12],6.04 [at 119.5 µM] (inactive)
COc1ccc(Cl)cc1C(=O)NCCc1ccc(S(=O)(=O)NC(=O)NC2CCCCC2)cc1,fluorescence slope change,[11],105% (active)
same,period change,[1],0.16 h (inactive)
same,remaining activity,[3],104% (inactive)
same,fold fluorescence,[12],3.32 [at 101.2 µM] (inactive)
CS(=O)(=O)OCCCCOS(C)(=O)=O,fluorescence slope change,[11],13.3% (inactive)
same,parasite load remaining,[13],46.8% (inactive) and 102% (inactive) and 58% (inactive)
same,viability,[13],95.5% and 78.8% and 98.1%
same,inhibition,[5]; at 0.5 µM,-52.1% (inactive) and -4.61% (inactive)
same,inhibition,[5]; [14],-29.9% and -15.7%
same,inhibition,[5]; [15],-107% and 11.7%
same,inhibition,[6]; at 0.5 µM,-10.8% (inactive) and -1.12% (inactive)
same,inhibition,[6]; [16],-20.4% and -4.59%
same,inhibition,[6]; [17],-6.85% and 1.19%
same,inhibition,[7]; at 0.5 µM,4.55% (inactive) and 10.4% (inactive)
same,inhibition,[7]; [18],-3.6% and 0.829%
same,inhibition,[7]; [19],24.9% and -0.011%
same,inhibition,[8]; at 0.5 µM,-13.8% (inactive) and 9.5% (inactive)
same,inhibition,[8]; [20],-18.7% and -5.75%
same,inhibition,[8]; [21],-4.43% and 9.74%
same,inhibition,[9]; [22],12% and 6.21%
same,inhibition,[9]; at 0.5 µM,5.87% (inactive) and 9.31% (inactive)
same,inhibition,[9]; [23],-4.07% and 9.32%
same,inhibition,[10],7.45% (inactive) and 3.61% (inactive)
same,inhibition,[10]; [24],2.2% and 2.78%
same,inhibition,[10]; [25],9.68% and 12.3%
